The supplement of paper PMC9844399
Counter-ions that a name gives are not always drawn.

What follows are molecules tested on HeLa (assay: nuclear count per well, robust Z-score vs DMSO; higher = more cells (less toxicity)). Settings: 10 µM; 6 h.
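Further: Hoechst-stained nuclei counted by automated confocal imaging of four fields per well in 384-well plates, with the robust Z-score based on the per-plate DMSO median and robust SD.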

Compound | nuclear count per well
O=C(O)c1cn(C2CC2)c2cc(N3CCNCC3)c(F)cc2c1=O [Ciprofloxacin] | -0.537
CCCCS(=O)(=O)N[C@@H](Cc1ccc(OCCCCC2CCNCC2)cc1)C(=O)O | 0.264
CC(=O)N[C@@H](CC(C)C)C(=O)N[C@@H](CC(C)C)C(=O)N[C@H](C=O)CCCNC(=N)N [Leupeptin hemisulfate salt] | 0.618
CC1=C(/C=C/C(C)=C/C=C/C(C)=C\C(=O)O)C(C)(C)CCC1 [Isotretinoin] | 0.753
O=C(c1ccc(OCCN2CCCCC2)cc1)c1c(-c2ccc(O)cc2)sc2cc(O)ccc12 [Raloxifene hydrochloride] | 1.29
c1ccc2[nH]cnc2c1 [DRB (Benzimidazole)] | 0.163
COc1ccc([C@@H]2Sc3ccccc3N(CCN(C)C)C(=O)[C@@H]2OC(C)=O)cc1 | 0.374
C[C@@H]1C[C@H]2[C@@H]3CCC4=CC(=O)C=C[C@]4(C)[C@@]3(F)[C@@H](O)C[C@]2(C)[C@@]1(O)C(=O)CO [Dexamethasone] | -0.335
CNC(=O)[C@H]1O[C@@H](n2cnc3c(NCc4cccc(I)c4)ncnc32)[C@H](O)[C@@H]1O | -1.23
O=C(O)COCCN1CCN([C@H](c2ccccc2)c2ccc(Cl)cc2)CC1 [Levocetirizine Dihydrochloride] | 0.431
C[C@H]1[C@H](NC(=O)/C(=N\OC(C)(C)C(=O)O)c2csc(N)n2)C(=O)N1S(=O)(=O)O [Aztreonam] | 0.104
CCCCC/C=C\C/C=C\C/C=C\C/C=C\CCCC(=O)O[C@@H](CO)COCCCCCCCCCCCCCCCC [1-Hexadecyl-2-arachidonoyl-glycerol] | 0.524
CCCCc1ncc(/C=C(\Cc2cccs2)C(=O)O)n1Cc1ccc(C(=O)O)cc1 [Eprosartan Mesylate] | 1.34
COc1cc(C=C(C#N)C(N)=O)cc(CSc2nc3ccccc3s2)c1O [Tyrphostin AG-825] | 0.276
c1ccc2[nH]c(-c3cscn3)nc2c1 [Thiabendazole] | 0.317
C=C1O[C@@](CO)(n2cnc3c(N)ncnc32)[C@H](O)[C@@H]1O [Decoyinine] | -0.362
CC(=O)OCC(=O)[C@@]1(O)CC[C@H]2[C@@H]3CCC4=CC(=O)CC[C@]4(C)[C@H]3C(=O)C[C@@]21C [Cortisone Acetate] | 0.291
Cc1nc(Nc2ncc(C(=O)Nc3c(C)cccc3Cl)s2)cc(N2CCN(CCO)CC2)n1 [Dasatinib] | -1.63

Compound | nuclear count per well
C=CC(C)(C)c1cc(/C=C/C(=O)c2ccc(O)cc2)c(OC)cc1O [Licochalcone A] | 1.12
O=C(O)C1(C(=O)O)CCC1.[NH2-].[NH2-].[Pt+2] [Carboplatin] | 0.428
CNCCC(Oc1ccc(C(F)(F)F)cc1)c1ccccc1 (stereo not given) | -0.209
CCOC(=O)C1=C(COCCN)NC(C)=C(C(=O)OC)C1c1ccccc1Cl (stereo not given) [Amlodipine] | -0.153
NC[C@H]1O[C@H](O[C@H]2[C@H](O)[C@@H](O[C@H]3O[C@H](CO)[C@@H](O)[C@H](N)[C@H]3O)[C@H](N)C[C@@H]2N)[C@H](O)[C@@H](O)[C@@H]1O [Kanamycin Sulfate] | 0.2
CCCCCCCCCCCCCCCCOCC(CO)OC(C)=O (stereo not given) [1-Hexadecyl-2-O-acetyl-glycerol] | 0.253
CCCC(=O)O[C@]1(C(=O)COC(C)=O)CC[C@H]2[C@@H]3C[C@H](F)C4=CC(=O)C=C[C@]4(C)[C@@]3(F)[C@@H](O)C[C@@]21C [Difluprednate] | 0.412
Nc1ccn([C@H]2CC[C@@H](CO)O2)c(=O)n1 [Zalcitabine] | -0.556
Brc1c(NC2=NCCN2)ccc2nccnc12 [Brimonidine] | 0.626
C[N+](C)(C)CC(=O)O [Betaine] | 0.526
NCCC(O)(P(=O)(O)O)P(=O)(O)O [Pamidronate Disodium  Pentahydrate (Pamidronic Acid)] | 0.523
CCN(CC)CCNC(=O)c1cc(Cl)c(N)cc1OC | -0.369
CC(C)=C1CCC(C)CC1=O (single isomer, unassigned; (+)) [(+)-Pulegone] | 0.24
c1ccc2c(CC3=NCCN3)cccc2c1 | 0.219
NCC[C@H](O)C(=O)N[C@@H]1C[C@H](N)[C@@H](O[C@H]2O[C@H](CN)[C@@H](O)[C@H](O)[C@H]2O)[C@H](O)[C@H]1O[C@H]1O[C@H](CO)[C@@H](O)[C@H](N)[C@H]1O [Amikacin Disulfate] | -0.373
Cc1cccc(Nc2nc(-c3ccncc3)cs2)c1 | -0.258
